Values joined by “and” are separate entries in the source; they are usually repeats but may differ in a detail not shown here. Equal values may be shown once. Some compounds were tested as several samples or in several runs, with calls that do not always agree. Active and inactive are the calls of the source. How the source made its calls: active means hit-call score of the fitted dose curve at least 0.9, where 1 is the maximum; inactive means score below 0.9.
Assays:
Decorin, DCN (gene 1634) = experiment: BSK_MyoF_Decorin: BioMAP Diversity Plus: MyoF Assay for Decorin Biomarker Activity (AID 2284265); settings: primary human lung fibroblasts
Summary of the method: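 Decorin protein was quantified by ELISA 24 h after chemical addition to primary human lung fibroblasts and analysed as increase over DMSO. Cytotoxicity was tracked in parallel cultures by SRB total-protein staining read at 560 nm.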

[1] = BSK_MyoF_SRB: Viability Assessment in the BioMAP Diversity Plus: MyoF Assay (AID 2284267); settings: primary human lung fibroblasts;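 further: total protein by SRB absorbance in parallel cultures as cytotoxicity measure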
Summary of the method: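 Cytotoxicity in primary human lung fibroblasts is gauged by SRB total-protein staining 24 h after dosing, with DMSO as the negative control.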

[2] = read-out: Matrix Metallopeptidase 1 (MMP1), MMP1 (gene 4312); experiment: BSK_MyoF_MMP1: BioMAP Diversity Plus: MyoF Assay for Matrix Metallopeptidase 1 (MMP1) Biomarker Activity (AID 2284268); settings: primary human lung fibroblasts
Summary of the method: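 Human lung fibroblasts (MyoF system) exposed to chemical for 24 h in 96-well format; MMP1 biomarker quantified by ELISA, with activity fitted in the positive direction relative to DMSO baseline.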

[3] = read-out: TIMP metallopeptidase inhibitor 1 (TIMP1), TIMP1 (gene 7076); experiment: BSK_MyoF_TIMP1: BioMAP Diversity Plus: MyoF Assay for TIMP metallopeptidase inhibitor 1 (TIMP1) Biomarker Activity (AID 2284269); settings: primary human lung fibroblasts
Summary of the method: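 Primary human lung fibroblasts, MyoF multiplex system; chemical exposure 24 h; TIMP-1 by ELISA; positive fitting direction vs DMSO control.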

[4] = read-out: Interleukin-8 (IL8), CXCL8 (gene 3576); experiment: BSK_BF4T_IL8: BioMAP Diversity Plus: BF4T Assay for Interleukin-8 (IL8) Biomarker Activity (AID 2284263); settings: primary human bronchial epithelial cells with fibroblasts
Summary of the method: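 Human bronchial epithelial cells with dermal fibroblasts co-culture; IL-8 measured by ELISA 24 hours after dosing, fitted vs DMSO. Cytotoxicity tracked in parallel cultures by SRB total-protein staining.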

[5] = read-out: Interleukin-1 alpha (IL1a), IL1A (gene 3552); experiment: BSK_BF4T_IL1a: BioMAP Diversity Plus: BF4T Assay for Interleukin-1 alpha (IL1a) Biomarker Activity (AID 2284264); settings: primary human bronchial epithelial cells with fibroblasts
Summary of the method: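 Human bronchial epithelial cells co-cultured with dermal fibroblasts, dosed and read at 24 h. Secreted/surface IL-1α quantified by ELISA; gain-of-signal fitted relative to DMSO baseline. Parallel SRB total-protein staining tracked cytotoxicity.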

KRT18 (gene 3875) [6] = experiment: BSK_BF4T_Keratin818: BioMAP Diversity Plus: BF4T Assay for Keratin 818 Biomarker Activity (AID 2284266); settings: primary human bronchial epithelial cells with fibroblasts
Summary of the method: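 Co-culture of human bronchial epithelial cells and dermal fibroblasts, chemical exposure 24 h. Keratin 8/18 measured by ELISA; positive-direction fit vs DMSO. SRB total protein run in parallel cultures for cytotoxicity.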

[7] = read-out: Matrix Metallopeptidase 1 (MMP1), MMP1 (gene 4312); experiment: BSK_BF4T_MMP1: BioMAP Diversity Plus: BF4T Assay for Matrix Metallopeptidase 1 (MMP1) Biomarker Activity (AID 2284270); settings: primary human bronchial epithelial cells with fibroblasts
Summary of the method: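 Co-culture of human bronchial epithelial cells and dermal fibroblasts; MMP-1 levels measured by ELISA 24 hours after chemical dosing, relative to DMSO. Cytotoxicity checked in parallel cultures by SRB total-protein staining.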

[8] = read-out: Matrix Metallopeptidase 3 (MMP3), MMP3 (gene 4314); experiment: BSK_BF4T_MMP3: BioMAP Diversity Plus: BF4T Assay for Matrix Metallopeptidase 3 (MMP3) Biomarker Activity (AID 2284271); settings: primary human bronchial epithelial cells with fibroblasts
Summary of the method: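 Co-culture of human bronchial epithelial cells and dermal fibroblasts dosed 24 h; MMP-3 measured by ELISA, positive-direction fit versus DMSO. Cytotoxicity tracked by SRB total-protein staining (560 nm) in parallel cultures.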

[9] = read-out: Tissue plasminogen activator (tPA), PLAT (gene 5327); experiment: BSK_BF4T_tPA: BioMAP Diversity Plus: BF4T Assay for Tissue plasminogen activator (tPA) Biomarker Activity (AID 2284272); settings: primary human bronchial epithelial cells with fibroblasts
Summary of the method: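 tPA level quantified by ELISA at 24 h post-treatment in bronchial epithelial/dermal fibroblast co-cultures, gain of signal scored against DMSO baseline. Parallel cultures stained with 0.1% SRB (560 nm) to flag overt cytotoxicity.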

[10] = read-out: Plasminogen Activator Inhibitor-1 (PAI1), SERPINE1 (gene 5054); experiment: BSK_BF4T_PAI1: BioMAP Diversity Plus: BF4T Assay for Plasminogen Activator Inhibitor-1 (PAI1) Biomarker Activity (AID 2284273); settings: primary human bronchial epithelial cells with fibroblasts
Summary of the method: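 Co-culture of human bronchial epithelial cells and dermal fibroblasts exposed to compound for 24 h. PAI-1 measured by ELISA; activity fitted in positive direction versus DMSO. Parallel SRB staining assessed overt cytotoxicity.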

[11] = BSK_BF4T_SRB: Viability Assessment in the BioMAP Diversity Plus: BF4T Assay (AID 2284274); settings: primary human bronchial epithelial cells with fibroblasts
Summary of the method: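 Co-culture of human bronchial epithelial cells and dermal fibroblasts (BioMAP BF4T) exposed 24 h. Total protein by sulforhodamine B staining (0.1% SRB after 10% TCA fixation, 560 nm) in parallel cultures; fitted vs DMSO.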

[12] = read-out: urokinase Plasminogen Activator (uPA), PLAU (gene 5328); experiment: BSK_BF4T_uPA: BioMAP Diversity Plus: BF4T Assay for urokinase Plasminogen Activator (uPA) Biomarker Activity (AID 2284275); settings: primary human bronchial epithelial cells with fibroblasts
Summary of the method: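 Co-culture of human bronchial epithelial cells and dermal fibroblasts; uPA quantified by ELISA 24 hours after dosing, fitted relative to DMSO. Parallel SRB total-protein staining assessed overt cytotoxicity.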

[13] = read-out: Matrix Metallopeptidase 9 (MMP9), MMP9 (gene 4318); experiment: BSK_BF4T_MMP9: BioMAP Diversity Plus: BF4T Assay for Matrix Metallopeptidase 9 (MMP9) Biomarker Activity (AID 2284276); settings: primary human bronchial epithelial cells with fibroblasts
Summary of the method: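 Co-culture of human bronchial epithelial cells and dermal fibroblasts dosed for 24 h; MMP-9 quantified by ELISA and fitted upward versus DMSO. Cytotoxicity monitored in parallel cultures by SRB total-protein staining at the biomarker time point.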

[14] = read-out: Interleukin-8 (IL8), CXCL8 (gene 3576); experiment: BSK_IMphg_IL8: BioMAP Diversity Plus: IMphg Assay for Interleukin-8 (IL8) Biomarker Activity (AID 2284277); settings: primary human endothelial cells with macrophages
Summary of the method: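 Co-culture of human venular endothelial cells and macrophages exposed to chemicals for 24 h; IL-8 quantified by ELISA and compared against the DMSO baseline, with SRB total-protein staining in parallel cultures for cytotoxicity.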

[15] = read-out: Intercellular Adhesion Molecule 1 (ICAM1), ICAM1 (gene 3383); experiment: BSK_BE3C_ICAM1: BioMAP Diversity Plus: BE3C Assay for Intercellular Adhesion Molecule 1 (ICAM1) Biomarker Activity (AID 2284278); settings: primary human bronchial epithelial cells;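 further: cell-surface ICAM-1 protein level quantified by ELISA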
Summary of the method: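 Measured by ELISA: ICAM-1 expressed by primary human bronchial epithelial cells 24 h after compound treatment, with upward-direction fitting versus DMSO vehicle.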

[16] = read-out: Interferon-inducible T-cell alpha chemoattractant (ITAC), CXCL11 (gene 6373); experiment: BSK_BE3C_ITAC: BioMAP Diversity Plus: BE3C Assay for Interferon-inducible T-cell alpha chemoattractant (ITAC) Biomarker Activity (AID 2284279); settings: primary human bronchial epithelial cells
Summary of the method: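 Steps: dose human bronchial epithelial cells with chemical; incubate 24 h; measure I-TAC by ELISA; fit endpoint in positive direction against DMSO control. Cytotoxicity was checked in parallel cultures by SRB staining at harvest.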

[17] = read-out: Interleukin-8 (IL8), CXCL8 (gene 3576); experiment: BSK_BE3C_IL8: BioMAP Diversity Plus: BE3C Assay for Interleukin-8 (IL8) Biomarker Activity (AID 2284280); settings: primary human bronchial epithelial cells
Summary of the method: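 Primary human bronchial epithelial cells (BE3C system) exposed 24 h; IL-8 measured by ELISA and fitted in positive direction versus DMSO. Overt cytotoxicity assessed by SRB total-protein staining in parallel cultures.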

[18] = read-out: Epidermal growth factor receptor (EGFR), EGFR (gene 1956); experiment: BSK_BE3C_EGFR: BioMAP Diversity Plus: BE3C Assay for Epidermal growth factor receptor (EGFR) Biomarker Activity (AID 2284281); settings: primary human bronchial epithelial cells
Summary of the method: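 Human primary bronchial epithelial cells (BE3C system) dosed with chemicals; EGFR measured by ELISA at 24 h, fitted in the positive direction relative to DMSO. Cytotoxicity tracked in parallel cultures by SRB total-protein staining.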

KRT18 (gene 3875) [19] = experiment: BSK_BE3C_Keratin818: BioMAP Diversity Plus: BE3C Assay for Keratin 818 Biomarker Activity (AID 2284282); settings: primary human bronchial epithelial cells
Summary of the method: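 BE3C: human bronchial epithelial primary cells, 24 h exposure, Keratin 8/18 ELISA; DMSO = negative control/baseline; cytotoxicity by parallel SRB stain (0.1% SRB after 10% TCA fixation, 560 nm).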

Measured: AC50

CC(C)[N+](C)(CCOC(=O)C1c2ccccc2Oc2ccccc21)C(C)C
inactive: Decorin, DCN (gene 1634) | [1] | [2] | [3]

CCc1cccc(C)c1N(C(=O)CS(=O)(=O)O)C(C)COC (configuration not stated)
inactive: Decorin, DCN (gene 1634) | [1] | [2] | [3]

CCNc1nc(NC(C)(C)C)nc(OC)n1
inactive: Decorin, DCN (gene 1634) | [1] | [2] | [3]

CCCCC1C(=O)N(c2ccccc2)N(c2ccccc2)C1=O
inactive: Decorin, DCN (gene 1634) | [1] | [2] | [3]

CCOC(=O)C1=NOC(c2ccccc2)(c2ccccc2)C1
inactive: Decorin, DCN (gene 1634) | [1] | [2] | [3]

CC1=CC=C(C(C)C)CC1
inactive: Decorin, DCN (gene 1634) | [1] | [2] | [3]

O=C(O)C(F)(F)C(F)(F)C(F)(F)C(F)(F)C(=O)O
inactive: [4] | [5] | Decorin, DCN (gene 1634) | KRT18 (gene 3875) [6] | [1] | [2] | [3] | [7] | [8] | [9] | [10] | [11] | [12] | [13] | [14] | [15] | [16] | [17] | [18] | KRT18 (gene 3875) [19]

CCN1CN(CC)CN(CC)C1
inactive: Decorin, DCN (gene 1634) | [1] | [2] | [3]

CC1(C)CC(O)CC(C)(C)N1[O]
inactive: Decorin, DCN (gene 1634) | [1] | [2] | [3]

C[N+](C)(C)CCCNS(=O)(=O)C(F)(F)C(F)(F)C(F)(F)C(F)(F)C(F)(F)C(F)(F)C(F)(F)C(F)(F)F
active: [5] 30 µM | Decorin, DCN (gene 1634) 9.66 µM and 11.2 µM | KRT18 (gene 3875) [6] 26.5 µM and 5.95 µM | [1] 37.6 µM and 38.7 µM | [2] 49.2 µM and 41 µM | [8] 52.2 µM and 51.4 µM | [9] 8.18 µM and 7.16 µM | [13] 9.46 µM and 30 µM | [14] 43 µM and 30 µM | [17] 18.1 µM
inactive: [4] | [5] | [3] | [7] | [10] | [11] | [12] | [15] | [16] | [18] | KRT18 (gene 3875) [19]

O=C(Oc1ccccc1)c1ccccc1C(=O)Oc1ccccc1
inactive: Decorin, DCN (gene 1634) | [1] | [2] | [3]

Nc1cccc(N)n1
inactive: Decorin, DCN (gene 1634) | [1] | [2] | [3]

c1ccc2sc(SSN3CCOCC3)nc2c1
inactive: Decorin, DCN (gene 1634)
active: [1] 31.5 µM | [2] 4.91 µM | [3] 31.5 µM

CCCCCCOC(=O)CCCCC(=O)OCCCCCC
inactive: Decorin, DCN (gene 1634) | [1] | [2] | [3]

CC/C=C\CCOC(=O)c1ccccc1O
active: Decorin, DCN (gene 1634) 20 µM | [1] 37 µM | [3] 35.5 µM
inactive: [2]

C=CC(=O)OCC(C)OCC(C)OCC(C)OC(=O)C=C (configuration not stated)
active: Decorin, DCN (gene 1634) 20 µM | [1] 33.2 µM | [2] 35.1 µM

Oc1c(Cl)cc(Cl)c(Cl)c1Cl
inactive: [2]
active: Decorin, DCN (gene 1634) 37.4 µM | [1] 26.6 µM | [3] 33 µM

C=CC(=O)NC(C)(C)C
inactive: Decorin, DCN (gene 1634) | [1] | [2] | [3]

CC(C)CCCCCOC(=O)CS
inactive: Decorin, DCN (gene 1634) | [1] | [2] | [3]

O=C(Cl)c1c(Cl)c(Cl)c(C(=O)Cl)c(Cl)c1Cl
inactive: Decorin, DCN (gene 1634) | [1] | [2] | [3]

CC(Cl)COP(=O)(OCC(C)Cl)OCC(C)Cl (configuration not stated)
inactive: Decorin, DCN (gene 1634) | [1] | [2] | [3]

CC=C(C)C(C)=O
inactive: Decorin, DCN (gene 1634) | [1] | [2] | [3]

CCCCCCCCCCCC(C)=O
inactive: Decorin, DCN (gene 1634) | [1] | [2] | [3]

CC(C)c1cccc(C(C)C)c1N
inactive: Decorin, DCN (gene 1634) | [1] | [2] | [3]

C=CC(=O)OCCCCCCOC(=O)C=C
inactive: Decorin, DCN (gene 1634)
active: [1] 20 µM | [2] 4.83 µM | [3] 29.4 µM

From PubChem BioAssay (EPA / NIEHS)
